Screening results as filed in PubChem.
ssDAF12 agonist – S. stercoralis DAF-12 activation, primary screen; activation, % at 6.8 µM; AID 652126; HEK293 ssDAF-12/GRIP1 lit1-tk-luc reporter, luminescence; % of 3 µM dafachronic acid response; 370,000 tested, 1% active;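 active = activation above the mean over all tested compounds plus 3 SD, cut at about 0.9% in these data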
DAX1 inh-1 – inhibits human nuclear receptor DAX1 | P51843 | HEK293 Gal4-DAX1 luciferase reporter, luminescence | inhibition, % at 6.75 µM | 340,000 tested, 0.99% active | AID 504766;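 active = inhibition above the mean over all tested compounds plus 3 SD, cut at about 4.2% in these data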;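 also: inhibition shows as a rise in luminescence from relieved DAX1 repression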
Target sequence (P51843 207-470 limits assumed): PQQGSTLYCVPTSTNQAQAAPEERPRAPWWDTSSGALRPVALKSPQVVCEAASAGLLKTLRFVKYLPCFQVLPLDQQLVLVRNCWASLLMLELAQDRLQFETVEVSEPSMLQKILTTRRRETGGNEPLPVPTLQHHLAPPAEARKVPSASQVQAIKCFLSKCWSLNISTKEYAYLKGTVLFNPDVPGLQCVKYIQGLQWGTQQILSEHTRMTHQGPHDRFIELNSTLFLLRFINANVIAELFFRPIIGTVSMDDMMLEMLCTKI
DAX1 inh-2 – blocks DAX1 repression of SF-1 activated StAR promoter | HEK293T StAR-luciferase reporter, SF-1/DAX-1 repression relief | inhibition, % at 6.8 µM | 370,000 tested, 1.1% active | AID 652010;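 active = inhibition above the mean over all tested compounds plus 3 SD, cut at about 3.6% in these data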;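 also: higher inhibition means more luminescence from relief of DAX-1 repression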
hgDAF12 agonist – agonists of H. glycines DAF-12 nuclear receptor | 370,000 tested, 1.8% active | AID 687014 | HEK293 GAL4-hgDAF12 UAS-luciferase reporter, agonist luminescence; normalized to butyrate control | activation, % at 6.8 µM;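 active = activation above a cutoff set at the mean of all screened compounds plus 3 SD, cut at about 10% in these data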
SMARCA2 activ – increases SMARCA2 function in MMTV reporter cells. activation, % at 9.1 µM. MG213 cells, MMTV-luciferase reporter, dexamethasone, overnight. 370,000 tested, 1% active; in the data active = activation above about 7.8%
hcDAF12 agonist – activators of H. contortus DAF-12 nuclear receptor; HEK293 hcDAF-12 lit1-tk-luc reporter, luminescence; 0% DMSO, 100% Δ7-dafachronic acid; activation, % at 6.8 µM; 370,000 tested, 1.4% active; AID 652067;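 active = activation above the mean of all tested compounds plus 3 SD, cut at about 5.5% in these data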
SMARCA2 conf – confirmation of SMARCA2 (BRM) function activators. AID 652260. activation, % at 9.1 µM. shares compounds with SMARCA2 activ. 3,500 tested, 30% active. MG213 cells, MMTV-luciferase with dexamethasone, luminescence, overnight; MG213 cells expressing E1A, Rb sequestered; DMSO wells 0%, reference activator 100%;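 active = activation above its plate's cutoff, the mean activation of tested wells plus 3 SD, cut at about 7.9% in these data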
VP16 Luc act – counter-screen for SMARCA2 activators: GAL4-VP16 luciferase reporter activation | shares compounds with SMARCA2 activ | HEK293 GAL4-VP16 pG5luc reporter, luciferase luminescence; scaled: DMSO wells 0%, SAHA wells 100% | 3,500 tested, 41% active | activation, % at 9.1 µM;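 active = activation above the solvent-only control well mean plus 3 SD, averaged across control plates, cut at about 5.2% in these data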
Hits are given with their value; . = inactive; / = no result shown. The list is not random: actives were taken first. Their share in the collection is about 4.8%.

SMILES	ssDAF12 agonist	DAX1 inh-1	DAX1 inh-2	hgDAF12 agonist	SMARCA2 activ	hcDAF12 agonist	SMARCA2 conf	VP16 Luc act
Cc1ccc(-n2c(SCC(=O)NCC3CCCO3)nc3ccccc3c2=O)cc1C (configuration not stated)	.	.	.	.	.	.	/	/
Cc1cc(NC(=O)c2ccc(NC(=O)c3cccs3)cc2)no1	.	.	.	.	.	.	/	/
COCCNC(=S)Nc1ccc(N2CCOCC2)c(S(=O)(=O)Nc2ccccc2OC)c1	.	.	.	.	16	.	.	.
Nn1c(SCc2ccccc2)nc2ccccc21	.	.	.	12	12	.	8.8	14
CCn1cc(C(=O)N(C)CC(OC)OC)c(=O)c2cc(S(=O)(=O)N3CCOCC3)ccc21	.	.	.	.	.	.	/	/
COC(=O)[C@]12C[C@H](CC(=O)N3CCOCC3)C(=O)N(Cc3ccco3)C1=C[C@H](C(C)C)O[C@@H]2C1CC1	.	/	.	.	9.6	.	.	.
N#Cc1cc(NC2CCCC2)c([N+](=O)[O-])cc1C#N	.	.	.	.	.	.	/	/
Clc1cccc(Cl)c1C[n+]1cccc2ccccc21	.	.	.	.	.	.	/	/
COc1ccccc1NS(=O)(=O)c1cc(NC(=O)c2ccccc2C)ccc1N1CCOCC1	.	.	.	.	.	.	/	/
N#CCS(=O)(=O)c1cccc[n+]1[O-]	.	/	.	.	8.8	.	.	.
Cc1nc(NC(=O)/C=C/c2ccccc2)sc1C(=O)N(C)C	.	.	.	10.5	10.0	.	.	6.2
CCc1nc2ccc(C(=O)Nc3ccc(NC(C)=O)cc3)cn2c1N(CCC(C)C)CCN(C)C	.	/	.	.	8.4	.	.	.
O=C(NNC(=O)C12CC3CC(CC(C3)C1)C2)c1cnccn1	.	.	.	.	.	.	/	/
Cc1cc(C)cc(NC(=O)/C=C/c2ccc([N+](=O)[O-])s2)c1	.	.	.	.	8.8	.	.	.
COc1cccc(-c2nc(OC(C)C)c3ccccc3n2)c1	.	.	.	.	.	.	/	/
COC(=O)c1cc(C)nc(Sc2ccccc2NC(C)=O)n1	.	/	.	.	.	.	/	/
Cc1ccc(C)c(Nc2ncnc3nc[nH]c23)c1	.	.	.	.	.	.	/	/
Cn1nc(N)c2ncc(-c3ccc(Cl)cc3)nc21	.	.	.	11	9.1	.	8.9	7.7
O=C1CC2CS(=O)(=O)CC2N1c1ccc(Oc2ccccc2)cc1 (configuration not stated)	.	.	.	.	.	.	/	/
CC(=O)N=c1sc2cc(C)ccc2n1C	.	.	.	.	.	.	/	/
O=C(Nc1cnc2sccn2c1=O)c1ccccc1Cl	.	.	3.9	.	8.0	.	15	11
CN(c1ccc(NC(=O)Cc2c[nH]c3ccccc23)cc1)c1ccccn1	.	/	.	.	.	.	/	/
O=C(N/N=C/c1ccc(Sc2ccccn2)o1)c1cc2ccccc2cc1O	/	.	/	/	/	/	/	/
Cc1ccc(S(=O)(=O)Nc2nc3ccccc3nc2NCc2ccco2)cc1	1.4	.	.	.	8.7	.	22	19
c1coc(C2Nc3ccccc3-c3nc4ccccc4n32)c1 (configuration not stated)	.	.	.	.	.	.	/	/
SMILES	ssDAF12 agonist	DAX1 inh-1	DAX1 inh-2	hgDAF12 agonist	SMARCA2 activ	hcDAF12 agonist	SMARCA2 conf	VP16 Luc act
CC(C)(C)NC(=O)C(c1ccccc1)n1c(=O)c(-c2cc3ccccc3[nH]2)nc2ccccc21 (configuration not stated)	.	/	.	.	.	.	/	/
Cc1cc(C(=O)Nc2cccc3ccccc23)co1	.	.	.	.	.	.	/	/
COc1ccc(C2c3ccc4ccccc4c3Oc3ncn(CCO)c(=N)c32)cc1OC (configuration not stated)	/	.	/	/	/	/	/	/
O=c1/c(=C/c2cccc3ccccc23)sc2ncnn12	.	.	.	.	.	.	/	/
CNc1nc(-c2ccc(S(=O)(=O)N3CCCCC3)cc2)cs1	.	.	.	.	.	.	/	/
Cc1ccc(-c2nc(C)c(C(=O)O)s2)cc1	.	.	.	10.8	10.9	.	9.5	7.4
O=C(NCCS(=O)(=O)c1ccc(Br)cc1)c1ccc(F)cc1	.	.	.	.	.	.	/	/
C[C@H]1[C@H](NC(=O)c2cccc(C(F)(F)F)c2)CC[C@@]23CCCN2C(=O)CCC[C@@H]13	.	/	/	.	/	.	/	/
CCOC(=O)Cn1cc(CN2CCS(=O)(=O)N(Cc3ccc(F)cc3)C(C(=O)OC)C2)nn1 (configuration not stated)	.	/	.	.	8.5	.	.	.
COCCNC(=O)CN1CCCCCC1	.	.	.	.	8.3	.	.	.
C[C@H](CO)N1C[C@H](C)[C@@H](CN(C)Cc2ccc(Cl)c(Cl)c2)Oc2c(NC(=O)CCC(F)(F)F)cccc2C1=O	.	.	.	.	.	.	/	/
CC(C)C(=O)N=c1sc2cc(F)cc(F)c2n1C	.	.	.	.	.	.	/	/
CCC(C)OC(=O)c1cc(C)nc2c(Br)cc(Br)cc12 (configuration not stated)	.	.	.	.	.	.	/	/
COc1ccc(COC(=O)N/N=C/c2cccs2)cc1	.	.	.	.	9.3	.	.	.
CCCCNc1nc(N)nc(-c2cc(Cl)ccc2O)n1	.	.	.	.	17.4	.	13.5	13.2
O=C(Oc1ccc(/C=N/NC(=O)c2ccccn2)cc1)c1cccc(Br)c1	.	.	.	.	.	.	/	/
N#Cc1cccnc1N1CCN(C(=O)c2cccc3c2C(=O)c2ccc(Cl)cc2S3(=O)=O)CC1	.	.	.	.	14	.	14	.
O=C(NC(=S)Nc1ccccc1[N+](=O)[O-])c1ccccc1Cl	.	.	.	.	.	.	/	/
CC(=O)Nc1cc(-n2cnnn2)ccc1C	.	.	.	.	.	.	/	/
Cn1c(SCC(=O)c2ccccc2)ncc(C(=O)Nc2ccccc2)c1=O	.	.	.	.	.	.	/	/
Cc1nc2c(C(=O)NCCC(C)C)c[nH]n2c(=O)c1Cl	.	.	.	.	9.5	.	.	.
CC(=O)NCCc1cc2ccc(C)c(C)c2[nH]c1=O	.	.	.	.	8.3	.	.	.
